Test results from ChEMBL document CHEMBL3988442, “University of Dundee, Small-Polar-MMV Screening Library” (2021).
The whole screen tested about 85,000 compounds, of which about 440 (0.52%) showed an effect of 50% or more. Shown is part of a subset that was picked to be rich in strong results.

Test: In vitro enzyme assay to detect hydrolysis of chlorophenol red-beta-D-[…] directly proportional to the number of Toxoplasma stably expressing beta-galactosidase
Type: functional, organism-based, Toxoplasma gondii
Set-up: scale not given: in the data most compounds retested in dose-response had high values

Compound | Percent Effect (50 µM) [%] | Percent Effect (10 µM) [%]
COc1c(C(=O)NCC(C)C)nnn1Cc1ccccc1 |  | 74.28
COc1cc2cc(C(=O)O)n(C)c2c(OC)c1OC |  | -3.347
O=C(NC(C1CCNCC1)[C@H]1C[C@H](O)C1)C1CC=CC1 (stereo partly specified) | -3.099 | 
CCn1nc(C)c2nc(C)nc(NCCc3ccccc3)c21 |  | 19.6
Nc1c[nH]nc1-c1ccccn1 | 64.31 | 
COC(=O)CC(NC(=O)c1cc(C)n[nH]1)C1CC1 (stereo unspecified) | 5.421 | 
CN(C)S(=O)(=O)N(CCCO)c1ccccc1Br | -12.8 | 
CCN(CC)S(=O)(=O)c1cc2c3c(c1)c(C)cc(=O)n3CCC2 |  | 17.21
Cn1nccc1CCC(=O)NCCN1CCCC1 | 10.39 | 
COc1ccc(NC(=O)Cn2nc(C)c(C)cc2=O)cc1 |  | -1.054
Cc1cc(CN)nc(N2CCCC2)n1 | -18.34 | 
CC(C)COC1CCN(S(=O)(=O)Cc2cccc(F)c2)CC1 |  | 8.24
Cc1[nH]c2ccccc2c1-c1ccnc(NCCN2CCCCC2)n1 |  | 28.85
COC(C(=O)NC1(C)CCOCC1)c1ccccc1 (stereo unspecified) | -2.025 | 
Cc1n[nH]cc1CNCCNc1ncc(Cl)cc1Cl | 5.335 | 
CN(CCOCCO)CCOc1ccc(F)cc1 | 15.3 | 
Cc1cccc(NC(=O)NC2CCN(C)CC2)c1 | -9.939 | 
O=C(CN1CCn2ccnc2C1)NC1CCS(=O)(=O)C1 (stereo unspecified) | 6.953 | 
CCC(CNc1ncnc2oc(C)nc12)Cc1ccccc1 (stereo unspecified) |  | -4.784
CC(C)(C(=O)OCC(N)=O)c1ccccc1 | 2.133 | 
CCSc1ccc(C(=O)NCCc2nnc[nH]2)cn1 | 5.402 | 
CC(=O)Nc1ncc(S(=O)(=O)Nc2ccc(F)cc2F)s1 |  | -1.674
CN(Cc1ccc2c(c1)OCCO2)Cc1nnnn1-c1ccccc1 |  | -19.55
CC[C@H](N)C(=O)N(C)CCOc1cccc(Cl)c1 | 33.07 | 
CCCNC(=O)C1CCCN1 (stereo unspecified) | 2.398 | 

Compound | Percent Effect (50 µM) [%] | Percent Effect (10 µM) [%]
Cn1ccnc1CN1CCC(c2ccnc(-c3cccc(O)c3)c2)C1 (stereo unspecified) |  | 55.29
Cc1cnn(-c2cncc(C(N)=O)c2)c1 |  | 0.2718
O=C(c1ccc(-c2ccc(O)nc2)s1)N1CCCCC1 |  | 53
CCCc1nc(N2CCCCCC2)c2c(n1)c(C)nn2CC |  | 14.57
CCC(C)Oc1ccc(CNCCNC(C)=O)cc1Cl (stereo unspecified) |  | 19.61
CC1CCC(N2Cc3nc(N)ncc3C2=O)CC1 (stereo unspecified) |  | -0.06734
CC(C)n1nc2c(cc1=O)CN(c1ncnc3ccsc13)CC2 |  | 9.432
C[C@@H]1CN(C2CCN(c3ccccc3F)CC2)C[C@]1(C)O |  | 12.36
COc1c(C)cnc(CN(C)C2CCCCC2)c1C |  | 62.27
Cc1cnc(CN2CC3(CCOC3)CCC2=O)cn1 (stereo unspecified) | -2.648 | 
CS(=O)(=O)N1CCC(CN)C1 (stereo unspecified) | 0.02635 | 
COC(=O)c1cnc(O)cn1 | 0.4239 | 
CC(C)c1ccc(S(=O)(=O)C(C)C(N)=O)cc1 (stereo unspecified) | -3.645 | 
COCC(=O)N1C[C@@H](OCc2ccncc2)[C@@H]2OCCC[C@@H]21.O=C(O)C(F)(F)F |  | 64.14
CC(=O)Nc1ccc(C(C)N)cc1 (stereo unspecified) | -11.91 | 
Cc1ccc(CN(CC(=O)N2CCNC2=O)C(C)C)s1 | -25.32 | 
Fc1ccc(NCC2CCC3(CC2)OCCO3)nc1 | 8.487 | 
Nc1nc(O)cc(N2CCC(c3cc(Cc4ccccc4)n[nH]3)CC2)n1 |  | 2.428
CC(C)(C)OC(=O)NCC1CC(C(N)=O)=NO1 (stereo unspecified) | 54.53 | 
CCN(CCCOC)CC(=O)Nc1cccc(OC)c1 | -2.356 | 
O=S(=O)(c1ccc2c(c1)OCCO2)N1CCCNCC1 | 3.594 | 
Cc1ccc(S(=O)(=O)NCC2(O)CCOc3ccccc32)s1 (stereo unspecified) |  | 3.665
CN(CC1CCOCC1)C(=O)c1ccc(CN)cc1 | 0.3864 | 
CCn1nc(C)c(NC(=O)c2cc(NC(=O)C(C)C)n(C)n2)c1C |  | 1.116
O=C(NC1=NCCS1)c1cc2cc(F)ccc2s1 | -6.521 | 

Compound | Percent Effect (50 µM) [%] | Percent Effect (10 µM) [%]
CC(N)c1ccccc1N1CCOCC1 (stereo unspecified) | 0.1688 | 
Cc1cc(C(=O)Nc2cccc(C[S+](C)[O-])c2)on1 (stereo unspecified) | 98.42 | 
COc1cc(Cl)ccc1CN | 12.35 | 
CN(C)Cc1nnc(-c2ccccc2)o1 | 4.493 | 
NC(=O)C1CN(c2ccc3cccc(Br)c3n2)CCO1 (stereo unspecified) | -8.237 | 
O=C(CC1C=CCC1)NCc1ccccn1 (stereo unspecified) | -4.879 | 
COC(=O)c1cnc(F)cn1 | 53.27 | 
CC1(C)CCN(C(=O)Nc2ccsc2)CCS1(=O)=O | 14.26 | 
CNC(=O)NC(=O)CCN1CCCC(C)C1 (stereo unspecified) | 60.28 | 
Cc1cc(C(=O)NCCc2noc(C3CC3)n2)[nH]n1 | 12.77 | 
CC(CNC(=O)c1cccc(OC(F)F)c1)N(C)C (stereo unspecified) | -0.9989 | 
CS(=O)(=O)Nc1ccccc1CNC(=O)c1ccoc1 | 97.49 | 
Cc1ccoc1C(=O)NC1CCN(Cc2cccc3ccccc23)CC1 |  | 53.31
O=C(CCCc1cn[nH]c1)N1CCS(=O)(=O)CC1 | -1.399 | 
NC(=O)N1CCCCCC1C1CCNCC1 (stereo unspecified) | 99.53 | 
COCc1ccccc1C(=O)N1CCCC(O)C1 (stereo unspecified) | 58.79 | 
COC(=O)c1ccc2c(c1)N(C)C(=O)CO2 | -4.49 | 
COc1cccc(CC(=O)N2CCNC(=O)C2)c1 | 4.575 | 
CCNC(=O)c1nnn(Cc2ccccc2)c1OC |  | -0.1195
CNC(=O)C1CCCN(C(=O)Cc2ccc(F)cc2)C1 (stereo unspecified) | -18.03 | 
COc1ccc(C(C)N(C)Cc2c(C(C)(C)C)[nH]c3ncccc23)cc1 (stereo unspecified) |  | -0.9197
COCC1CCCCN1Cc1nc(-c2ccoc2)oc1C (stereo unspecified) |  | 1.217
CSC(C)C(=O)Nc1ccc(Cl)c(C(=O)N(C)C)c1 (stereo unspecified) | 8.458 | 
NCCCNS(=O)(=O)c1ccc(Cl)cc1 | -0.1272 | 
NC(=O)C[C@H](N)c1ccccc1 | 8.251 | 

Compound | Percent Effect (50 µM) [%] | Percent Effect (10 µM) [%]
CN(C)CCNCCC(Cc1ccccc1)C1CCOC(C)(C)C1.O=C(O)C(=O)O (stereo unspecified) |  | 9.919
O=S(=O)(CCN1CCCC1)c1ccc(Cl)cc1 | 0.9615 | 
Oc1cc(CCC2CCCCN2)cc(-c2ccncc2)c1 (stereo unspecified) |  | -0.7663
COc1c(C(=O)NCC2CCCO2)nnn1Cc1ccccc1 (stereo unspecified) |  | 62.42
COCC(=O)N1CCn2c(COc3cccnc3)cnc2C1C.O=C(O)C(F)(F)F (stereo unspecified) |  | 84.28
COc1ccc(C(C)Nc2nc3c(C)nn(C)c3c(=O)n2C)cc1 (stereo unspecified) |  | 18.77
CN(C)C(=O)c1ccc(Oc2ncccn2)cc1 | -3.725 | 
OC1CCN(c2ccnc(NCCc3ccccc3Cl)n2)CC1 |  | -8.745
CCc1ccc(CN2CCOCC(CO)C2)nc1 (stereo unspecified) | 13.26 | 
CCN(CC)c1nc2nc[nH]c(=O)c2s1 | -4.057 | 
CCN(CC)C(=O)C(C)NC(=O)c1cc(C#N)c[nH]1 (stereo unspecified) | -1.389 | 
O=C(NCCc1ccccc1F)C1CCNCC1 | -5.827 | 
Cc1noc(NC(=O)c2ccc(OC(F)(F)F)cc2)n1 |  | 62.71
CC(C)CC(=O)Nc1cc(C(C)C)n[nH]1 | 12 | 
CS(=O)(=O)C1CCCCN(C(=O)CC2CCSCC2)C1 (stereo unspecified) | -13.3 | 
C=C/C=c1\c(=C/C)oc2c(NCc3ccccc3)ncnc12 |  | 26.91
C1CC(COCCc2noc(C3CNC3)n2)CCO1 | 31.48 | 
CCCc1nnc(NCc2cccnc2)o1 | -5.41 | 
CCCNC(=O)c1cc(-c2cnc(N3CCCC3)nc2)cn1C |  | 59.81
Cc1nc([C@H]2CCCN2)cs1 | 52.58 | 
Cc1ccc(F)cc1C(=O)NC1CCCNC1 (stereo unspecified) | 83.09 | 
Cc1nc2cc(C3CCN(Cc4ccccc4F)C3)nn2c(O)c1C (stereo unspecified) |  | 15.76
CCn1nc(C)c(C(C)NC(=O)c2cccc(NCC(=O)O)c2)c1C (stereo unspecified) |  | -6.268
CC(C)(C)c1cn2c(n1)C(CNCc1ccccn1)CCC2 (stereo unspecified) |  | 84.2
Cn1cc(CN(C(=O)c2ccc(N)nc2)C2CC2)cn1 | 96.08 | 

Compound | Percent Effect (50 µM) [%] | Percent Effect (10 µM) [%]
Cc1ccc(Cl)cc1NC(=O)CN1CCNC(=O)C1 | 47.59 | 
CCOc1ccc(CN2C(=O)CC(C)(C)C2=O)nc1 |  | 15.64
COCCN1CCC(c2ccn[nH]2)CC1 | -6.586 | 
Cc1ccc(F)cc1S(=O)(=O)N1CCN[C@H](C)C1 | -0.3006 | 
CCCc1ccc(C(=O)N2CCC(N)CC2)cc1 | -1.427 | 
Cc1[nH]c2ccccc2c1-c1ccnc(NCCN2CCOCC2)n1 |  | -5.812
COc1cc(Br)cnc1C#N | -14.47 | 
Cc1nn(-c2ccc(F)cc2)cc1CN | -3.262 | 
C=C/C=c1\c(=C/C)oc2c(NCc3ccccc3)nc(CC)nc12 |  | 39.81
CC(=O)N[C@H]1CCO[C@@H](c2cccc(NC(=O)c3cccc(F)c3)c2)C1 |  | 20.53
CC(NC(=O)c1ccoc1)C(=O)Nc1nccs1 (stereo unspecified) | -8.907 | 
Cc1[nH]/c(=N\C(=O)c2csc(NCC(C)C)n2)sc1C |  | 92.95
CCC(CNC(=O)Nc1cc(C)nn1C)N1CCCC1 (stereo unspecified) | -4.617 | 
COc1c(CNC2(c3ccc(Cl)cc3)CCC2)c(C)nn1C |  | 7.233
Cc1cnccc1NCCNC(=O)Cc1ccccn1 | -14.36 | 
CC(C)N1CCC(c2n[nH]cc2-c2ccnc(N)c2)C1 (stereo unspecified) |  | 18.38
CCOc1cc(CNCc2ccccn2)ccc1O | 12.08 | 
CCC1=NC(SCC(=O)c2ccc(OC)cc2)c2cc(CC)sc2N1 (stereo unspecified) |  | 50.44
CCn1cc(CN(C)S(=O)(=O)c2ccc(C(C)C)cc2)cn1 |  | 71.72
CCN(CC)C(=O)CN(C)C(=O)Cc1cccc(F)c1 | 1.744 | 
O=C1CCOc2cc(O)c(F)cc21 | -11.53 | 
